About 79,000 compounds went through this panel and 15% of them were active in at least one assay; those are over-represented in the sample as a whole. A number with no mark means an inactive call. Calls of active or inactive are those of the source. Cut-off read from the data, not from the text of the source: active = growth inhibition above about 70%; inactive = the rest.
Experiment: NCI Yeast Anticancer Drug Screen. Data for the wt1 strain (AID 149);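 note: 0% = growth of vehicle-treated wt1 cultures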
Details: S. cerevisiae wt1 strain (SPY 50644) growth inhibition, hits give high values
Description: Growth inhibition of yeast strains with defined genetic alterations is measured as a screen for potential anti-cancer activity. Selected strains with alterations in DNA damage repair or cell cycle control were exposed to compounds and growth inhibition was measured relative to vehicle treated controls. The strain used in this assay is wt1

Compound	growth inhibition (at 1.2 µM)	growth inhibition (at 3.7 µM)	growth inhibition (at 11.0 µM)	growth inhibition (at 33.0 µM)	growth inhibition (at 100.0 µM)
CC12CCC(C1)C(C)(C)C2OC(=O)c1ccccc1N (stereo not given)	-1%	-1%	-4%	-13%	14%
O=C(O)C1C2c3ccccc3C(c3ccccc32)C1C(=O)O (stereo not given)	-3%	-3%	-2%	-1%	-2%
CCCCCNC(=O)c1c(O)[nH]c(=S)[nH]c1=O	-3%	9%	15%	68%	88% (active)
O=C(c1ccccc1)C1C(c2ccccc2[N+](=O)[O-])N1C1CCCCC1 (stereo not given)	-1%	1%	8%	41%	80% (active)
COc1ccc(/C=C(/C)[N+](=O)[O-])cc1	-28%	-21%	-18%	72% (active)	99% (active)
C/C(=N\N=C(N)N)C(CN1CCOCC1)C(c1ccccc1)c1c(O)c2ccccc2oc1=O (stereo not given)	2%	-2%	-3%	3%	42%
CNC(=O)OCC1C2=C(C(=O)C(C)=C(N)C2=O)N2CC3C(N3C)C12OC (stereo not given)	-2%	4%	4%	2%	17%
CO[C@H](/C(C)=C/C=C/C(C)=C/c1coc(C)n1)[C@H](C)[C@H]1C[C@@H](O)[C@@]2(C)O[C@H]2/C=C/[C@@H](C)[C@@H]2C[C@@H](CC(=O)O2)C[C@H]2O[C@@H]2C(=O)O1	7%	-2%	2%	15%	93% (active)

— PubChem BioAssay (NCI)
